Results taken from PubChem BioAssay (NCATS).
A number with no mark means an inactive call. Results filed as inconclusive are left out. The source made the active and inactive calls. The call rests on the fitted dose curve; in most records, active means well fitted inhibition curve with a large enough effect; inconclusive means small, poorly fitted or top-dose-only effect; inactive means flat fitted curve, though single readings scatter.

Each compound was assayed against Phospholipid hydroperoxide glutathione peroxidase GPX4 (Homo sapiens) (UniProt P36969) (assay: Primary qHTS Assay for Inhibitors of Recombinant Selenoprotein Glutathione Peroxidase 4 (GPX4) (AID 1845192; further: nearly all actives have a fitted effect of over 65% in size; on activity change, negative = inhibition: on the % scale 0 is the no-effect control and ±100 the full control effect)). Conditions: recombinant GPX4, GR-coupled NADPH fluorescence, 15 min; series mostly up to 50 µM; activity change, negative = inhibition: at the top concentration.
Phospholipid hydroperoxide glutathione peroxidase GPX4 (Homo sapiens), sequence (P36969 whole entry, looked up): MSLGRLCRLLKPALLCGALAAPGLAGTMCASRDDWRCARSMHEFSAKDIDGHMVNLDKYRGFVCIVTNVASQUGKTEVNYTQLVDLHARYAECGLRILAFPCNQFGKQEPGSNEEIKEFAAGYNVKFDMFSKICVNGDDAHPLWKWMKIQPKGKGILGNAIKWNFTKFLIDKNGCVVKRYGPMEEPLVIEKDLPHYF
Summary of the method: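 GR-coupled readout: 100 nM GR, 1 mM GSH, 0.5 mM NADPH; NADPH fluorescence (ex 340/em 450 nm) read at t=0 and after 15 min RT. GPX4 200 nM, preincubated 30 min with compound; substrate 0.5 mM CHP.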
Potency means the concentration at half of the fitted maximal effect.

Compound | activity change, negative = inhibition | Potency
C=CC(C)(C)C12CC3C(=O)N4C(CC5(C(C)(C)C=C)c6ccccc6NC45)C(=O)N3C1Nc1ccccc12 (stereo unspecified) | -19.7% [at 27.8 µM] | –
Cn1cc(-c2cnn3c(N)c(Br)c(C4CCCNC4)nc23)cn1 (stereo unspecified) | 0.895% | –
CN(C)C(=O)Nc1cccc(-c2ccc(N(C)C)cc2)c1 | -8.39% | –
COc1cc(N(C)CCN(C)C)c(N)cc1Nc1nccc(-c2cn(C)c3ccccc23)n1 | -13.8% | –
CCC(C(C)O)n1ncn(-c2ccc(N3CCN(c4ccc(OCC5COC(Cn6cncn6)(c6ccc(F)cc6F)C5)cc4)CC3)cc2)c1=O (stereo unspecified) | -18.5% | –
O=C(NCc1cccs1)c1cc2nc(-c3ccco3)cc(C(F)(F)Cl)n2n1 | -8.63% | –
COc1cc2ncc(-c3ccccc3)nc2cc1OC | – | 20.2 µM (active)
c1cc(NC2CCNCC2)nc(-c2cnc3ccccn23)c1 | – | 16.1 µM (active)
Cc1cc2occ(CN(C)CCN(C)Cc3cn(-c4cccc(C(F)(F)F)c4)c4ccccc34)c(=O)c2cc1C | -7.6% | –
COc1cc2c(NC3CCN(C(C)C)CC3)nc(N3CCC(F)(F)CC3)nc2cc1OCCCN1CCCC1 | – | 25.5 µM (active)
N#C/C(=C1\Nc2ccccc2S1)c1ccnc(NCCc2cccnc2)n1 | -22.8% | –
COc1cc(CCc2cc(NC(=O)c3ccc(N4CC(C)NC(C)C4)cc3)n[nH]2)cc(OC)c1 (stereo unspecified) | 5.27% | –
COc1cc(C(=O)O)ccc1NC(=O)C1NC(CC(C)(C)C)C(C#N)(c2ccc(Cl)cc2F)C1c1cccc(Cl)c1F (stereo unspecified) | -5.37% | –
CCOC(=O)N1c2ccc(C(F)(F)F)cc2C(N(Cc2cc(C(F)(F)F)cc(C(F)(F)F)c2)C(=O)OC)CC1CC (stereo unspecified) | 1.6% | –
CN1CCC(NC(=O)c2cc(-c3c(O)cc(O)cc3Oc3ccc([N+](=O)[O-])cc3)on2)CC1 | -2.28% | –
Nc1nc(Nc2ccc3c(c2)CCC(N2CCCC2)CC3)nn1-c1cc2c(nn1)-c1ccccc1CCC2 (stereo unspecified) | -11.2% | –
Nc1nc2c(s1)CCN(Cc1ccc(Cl)cc1)CC2 | 5.31% | –
C=CC(=O)N1CCCC(n2nc(-c3ccc(Oc4ccccc4)cc3)c3c(N)ncnc32)C1 (stereo unspecified) | -18.4% | –
Cc1nc2ccc(CN(C)c3ccc(C(=O)NC(CCC(=O)O)C(=O)O)s3)cc2c(=O)[nH]1 (stereo unspecified) | -0.334% | –
O=C1C[C@]23C=CCN4CCC5c6cc7c(cc6N1[C@@]5(CC2)C43)OCO7 (stereo partly specified) | -12.3% [at 27.8 µM] | –
NS(=O)(=O)c1ccc(N2N=C(c3ccccc3)CC2c2ccccc2)cc1 (stereo unspecified) | – | 16.1 µM (active)

These compounds were tested against Luciferin 4-monooxygenase (Photinus pyralis) (UniProt P08659) (assay: Primary firefly luciferase (FLuc) qHTS assay for identification of artifact compounds. (AID 1845220; further: nearly all actives have a fitted effect of over 60% in size;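 on activity change, negative = inhibition: plate controls were DMSO vehicle for no effect and no enzyme for full effect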)). Conditions: purified firefly luciferase, luminescence, 5 min; series mostly up to 54.1 µM; activity change, negative = inhibition: at the top concentration.
Summary of the method: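 In this counter-screen for luciferase artifacts, test compounds met substrate (10 uM each luciferin and ATP) before 10 nM enzyme started the reaction. Light output was measured 5 min later.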

Compound | outcome | activity change, negative = inhibition | Potency
CN(C)S(=O)(=O)c1ccc(NC(=S)N2CCC(C(O)(c3ccccc3)c3ccccc3)CC2)cc1 | inactive | – | –
C=CC(C)(C)C12CC3C(=O)N4C(CC5(C(C)(C)C=C)c6ccccc6NC45)C(=O)N3C1Nc1ccccc12 (stereo unspecified) | – | 1.12% [at 25.7 µM] | –
Cn1cc(-c2cnn3c(N)c(Br)c(C4CCCNC4)nc23)cn1 (stereo unspecified) | inactive | – | –
COc1cc(N(C)CCN(C)C)c(N)cc1Nc1nccc(-c2cn(C)c3ccccc23)n1 | inactive | – | –
CCC(C(C)O)n1ncn(-c2ccc(N3CCN(c4ccc(OCC5COC(Cn6cncn6)(c6ccc(F)cc6F)C5)cc4)CC3)cc2)c1=O (stereo unspecified) | inactive | – | –
Fc1ccc(N2CCCCC2)c(NC(=S)c2ccncc2)c1 | inactive | – | –
Cc1[nH]c(/C=C2\C(=O)Nc3cc(-c4ccccc4)ccc32)c(C)c1CCC(=O)O | – | – | 6.01 µM (active)
O=C(NCc1cccs1)c1cc2nc(-c3ccco3)cc(C(F)(F)Cl)n2n1 | – | -8.55% | –
c1cc(NC2CCNCC2)nc(-c2cnc3ccccn23)c1 | – | 3.63% | –
CCCCCc1ccc(/C=C/C(=O)Nc2cc(Cl)ccc2C(=O)O)cc1 | – | -9.55% | –
COc1cc2nc(N3CCN(C(=O)COc4c(OC)cccc4C(C)C)CC3)nc(N)c2cc1OC | inactive | – | –
Cc1cc2occ(CN(C)CCN(C)Cc3cn(-c4cccc(C(F)(F)F)c4)c4ccccc34)c(=O)c2cc1C | inactive | – | –
COc1cc2c(NC3CCN(C(C)C)CC3)nc(N3CCC(F)(F)CC3)nc2cc1OCCCN1CCCC1 | – | 0.762% | –
Cc1cc(N2CCOCC2)ccc1Nc1nc(NC2CCCCC2)c2[nH]cnc2n1 | inactive | – | –
COC(=O)c1ccc2c(c1)[nH]c1ncnc(NCCCN3CCCCC3)c12 | inactive | – | –
CCCCCCCOc1cc2c(cc1/C(C)=C/c1ccc(C(=O)O)cc1)C(C)(C)CCS2(=O)=O | – | -6.63% | –
CC(=O)Nc1cccc(-c2csc(Nc3cc(C)ccn3)n2)c1 | – | – | 3.01 µM (active)
COc1ccnc(CS(=O)c2nc3cc(OC(F)F)ccc3[nH]2)c1OC (stereo unspecified) | – | -0.364% | –
N#C/C(=C1\Nc2ccccc2S1)c1ccnc(NCCc2cccnc2)n1 | – | 2.62% | –
COc1cc(CCc2cc(NC(=O)c3ccc(N4CC(C)NC(C)C4)cc3)n[nH]2)cc(OC)c1 (stereo unspecified) | – | 3.95% | –
CCOC(=O)N1c2ccc(C(F)(F)F)cc2C(N(Cc2cc(C(F)(F)F)cc(C(F)(F)F)c2)C(=O)OC)CC1CC (stereo unspecified) | – | 4.58% | –
Nc1nc(Nc2ccc3c(c2)CCC(N2CCCC2)CC3)nn1-c1cc2c(nn1)-c1ccccc1CCC2 (stereo unspecified) | inactive | – | –
Nc1nc2c(s1)CCN(Cc1ccc(Cl)cc1)CC2 | inactive | – | –
C=CC(=O)N1CCCC(n2nc(-c3ccc(Oc4ccccc4)cc3)c3c(N)ncnc32)C1 (stereo unspecified) | – | 4.94% | –
Cc1nc2ccc(CN(C)c3ccc(C(=O)NC(CCC(=O)O)C(=O)O)s3)cc2c(=O)[nH]1 (stereo unspecified) | inactive | – | –
C[C@@H](c1ccc2nccn2c1)n1nnc2ncc(-c3cnn(C)c3)nc21 | – | -21.5% | –
C=C(NC(=O)C(=C)NC(=O)c1csc(C2=NC3c4csc(n4)C4NC(=O)c5csc(n5)C(C(C)(O)C(C)O)NC(=O)C5CSC(=N5)/C(=C/C)NC(=O)C(C(C)O)NC(=O)c5csc(n5)C3(CC2)NC(=O)C(C)NC(=O)C(=C)NC(=O)C(C)NC(=O)C(C(C)CC)NC2C=Cc3c(C(C)O)cc(nc3C2O)C(=O)OC4C)n1)C(N)=O (stereo unspecified) | – | 2.06% | –
Cc1nc2cc(C(=O)NCc3ccccn3)nn2c(C)c1Cc1cccc(Cl)c1 | inactive | – | –
Cc1cc(-c2nc3cc(F)ccc3s2)ccc1NC(=O)[C@@H](N)CCCCN | – | – | 1.9 µM (active)
O=C1C[C@]23C=CCN4CCC5c6cc7c(cc6N1[C@@]5(CC2)C43)OCO7 (stereo partly specified) | inactive | – | –
